The source of these data is article PMC4666376, “Characterisation of aptamer–target interactions by branched selection and high-throughput sequencing of SELEX pools”.
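Also: Pool frequency after one selection round with this target divided by frequency before selection.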

One experiment deals with T1, PAI-1 wild type, active (human, UniProt P05121 24-402). Nature of the experiment: branched SELEX with high-throughput sequencing; PAI-1 immobilised on polyclonal anti-PAI-1 antibody; HBS (10 mM HEPES pH 7.4, 140 mM NaCl), 2 mM MgCl2, 2 mM CaCl2, 0.1% BSA; RNA pool 100 nM; PAI-1 captured on antibody-coated wells; 45 min; binding temperature not stated (PAI-1 capture at room temperature); high values mean tight binding. As to conditions: protein: recombinant; tags: N-terminal His6; structured_RNA; 2'-F pyrimidines.
T1 sequence (P05121 24-402): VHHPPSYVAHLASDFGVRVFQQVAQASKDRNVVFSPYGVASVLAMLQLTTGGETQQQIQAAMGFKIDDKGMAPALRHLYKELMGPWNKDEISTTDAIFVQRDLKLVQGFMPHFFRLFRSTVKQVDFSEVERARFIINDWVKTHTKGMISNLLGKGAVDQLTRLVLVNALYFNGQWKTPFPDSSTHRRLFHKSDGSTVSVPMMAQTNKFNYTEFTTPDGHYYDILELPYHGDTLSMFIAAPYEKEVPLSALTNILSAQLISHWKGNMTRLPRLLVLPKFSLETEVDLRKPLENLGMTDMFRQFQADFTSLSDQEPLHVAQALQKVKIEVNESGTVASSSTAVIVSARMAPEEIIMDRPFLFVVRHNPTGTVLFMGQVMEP
For the sequence “GGGGCCACCAACGACAUUGUCGUAGGACGUGAGUGUCUGACCGAUGUAGUUGGGUUGAUAUAAAUAGUGCCCAUGGAUC”, the binding signal stood at 0.65 enrichment factor.

“GGGGCCACCAACGACAUUCGUGUUGUAUCUGUUAUACAGCAUGUUAUUUGUGCGUUGAUAUAAAUAGUGCCCAUGGAUC”: the binding signal was 3.72 enrichment factor. The same measure, in the same setting: under “GGGGCCACCAACGACAUUGUGCCAUGUAGAUCUUUAGGAGAUCGACCAGCAGUGUUGAUAUAAAUAGUGCCCAUGGAUC” stands 0.57 enrichment factor; under “GGGGCCACCAACGACAUUCGCACUGUAGCUAUGUGGAUAGCGACCAGAAUUUCGUUGAUAUAAAUAGUGCCCAUGGAUC”, 2.51 enrichment factor; under “GGGGCCACCAACGACAUUUGUCAACAUAACGUAGAGCAAUUACAGCUCGAUCAGUUGAUAUAAAUAGUGCCCAUGGAUC”, 3.13 enrichment factor.

“GGGGCCACCAACGACAUUCAGCGAUGUAGUGCACAUUGCACGACCAUGAUGGAGUUGAUAUAAAUAGUGCCCAUGGAUC”: the binding signal worked out at 0.53 enrichment factor. Regarding “GGGGCCACCAACGACAUUUAGGGUGCCGAUCAUGUCACGUAGGCAUCCGAUACGUUGAUAUAAAUAGUGCCCAUGGAUC”, the binding signal amounted to 0.42 enrichment factor. The same measure, in the same setting: under “GGGGCCACCAACGACAUUGACCCGGUCACUUAUGUGGCCGAUAUCGUAGAUGCGUUGAUAUAAAUAGUGCCCAUGGAUC” stands 0.2 enrichment factor.

As for “GGGGCCACCAACGACAUUUACCGUCUGGGUAACCUUGUACGAUAGUACAGUUCGUUGAUAUAAAUAGUGCCCAUGGAUC”, the binding signal was 1.31 enrichment factor. With “GGGGCCACCAACGACAUUGCAUCGUAGGCAUAUAGCUGACUGCAAUUUAGGACGUUGAUAUAAAUAGUGCCCAUGGAUC”, the binding signal came out at 2 enrichment factor. With “GGGGCCACCAACGACAUUUUACUGUAGAGAAGAAUUACUUCUCGACCAAAUGUGGUUGAUAUAAAUAGUGCCCAUGGAUC”, the binding signal turned out to be 0.55 enrichment factor. As to “GGGGCCACCAACGACAUUGAACCACGUAGGCUCGUUUCUGAGCCGAUCUCGAUGUUGAUAUAAAUAGUGCCCAUGGAUC”, the binding signal was found to be 1.62 enrichment factor. On the same count and under the same terms, under “GGGGCCACCAACGACAUUACAUACCGUAGGGCAGAUCGCCUGACUAGUAAUACGUUGAUAUAAAUAGUGCCCAUGGAUC” stands 0.24 enrichment factor; under “GGGGCCACCAACGACAUUGAUGAUCACUGUUUCGCGCAGUGCCGUAUAUCGAUGUUGAUAUAAAUAGUGCCCAUGGAUC”, 4.36 enrichment factor; under “GGGGCCACCAACGACAUUUGGACUGAAUCCAACCUUAUGCGUAAGCAUAGUUCGUUGAUAUAAAUAGUGCCCAUGGAUC”, 2.2 enrichment factor. Still for that read-out and setting: to “GGGGCCACCAACGACAUUAAGUUUCGUCCGGAUCGUGCAAUCCGGUCUAUGUGGUUGAUAUAAAUAGUGCCCAUGGAUC” belongs 4.02 enrichment factor; to “GGGGCCACCAACGACAUUGCCGUAGGAAUUCGUCCUGAGUUCCGAUCAAUAGCGUUGAUAUAAAUAGUGCCCAUGGAUC”, 0.74 enrichment factor; to “GGGGCCACCAACGACAUUAUCGACCAUAACGUAGCGGGCUUUCCCGUGAUCAGGUUGAUAUAAAUAGUGCCCAUGGAUC”, 0.91 enrichment factor. The same measure, in the same setting: to “GGGGCCACCAACGACAUUACGUAGGUAGCAUUUAUAUGCUUGACCGAUCAAUCGUUGAUAUAAAUAGUGCCCAUGGAUC” belongs 1.07 enrichment factor. In the case of “GGGGCCACCAACGACAUUUCACACUGUAAGGCCAUGUGCCGACUAGAAAUUGCGUUGAUAUAAAUAGUGCCCAUGGAUC”, the binding signal worked out at 0.84 enrichment factor.

For “GGGGCCACCAACGACAUUCGUAACGUAGGGAGUAUUCCCGAUCAGAAUGUACAGUUGAUAUAAAUAGUGCCCAUGGAUC”, the binding signal worked out at 0.36 enrichment factor. On the same count and under the same terms, to “GGGGCCACCAACGACAUUGUACCACGUAGGAUGAAGUCAUCCGAUCACAGUGUUGAUAUAAAUAGUGCCCAUGGAUC” belongs 0.87 enrichment factor; to “GGGGCCACCAACGACAUUAUACAGCCGAUCAUGUCACGUAGGCUGUGAUUAACGUUGAUAUAAAUAGUGCCCAUGGAUC”, 0.58 enrichment factor.

Regarding “GGGGCCACCAACGACAUUUCCGUGAGGAUCUAUGUUGUGGAAAACAACAGUUCGUUGAUAUAAAUAGUGCCCAUGGAUC”, the binding signal worked out at 1.09 enrichment factor.

The target of a further experiment is T1, PAI-1 wild type, active. Nature of the experiment: branched SELEX with high-throughput sequencing; PAI-1 immobilised on monoclonal anti-PAI-1 antibody mAb-1; HBS (10 mM HEPES pH 7.4, 140 mM NaCl), 2 mM MgCl2, 2 mM CaCl2, 0.1% BSA; RNA pool 100 nM; PAI-1 captured on antibody-coated wells; 45 min; binding temperature not stated (PAI-1 capture at room temperature); high values mean tight binding. As to conditions: protein: recombinant; tags: N-terminal His6; structured_RNA; 2'-F pyrimidines.
Take “GGGGCCACCAACGACAUUUGCAUAAUGCAUCUAUAGUCGCUAGAGACUAGCUCGUUGAUAUAAAUAGUGCCCAUGGAUC”: the binding signal is 1.69 enrichment factor. Regarding “GGGGCCACCAACGACAUUUAUCGAAUUGAUAACCUUACGCGAGAGCGUAGUUCGUUGAUAUAAAUAGUGCCCAUGGAUC”, the binding signal was determined as 9.69 enrichment factor. The same measure, in the same setting: to “GGGGCCACCAACGACAUUUGCACACCACGUAGGCAAAUUGCCGAUCGUGCUAUGUUGAUAUAAAUAGUGCCCAUGGAUC” belongs 1.3 enrichment factor. On the same count and under the same terms, to “GGGGCCACCAACGACAUUCAGCGAUGUAGUGCACAUUGCACGACCAUGAUGGAGUUGAUAUAAAUAGUGCCCAUGGAUC” belongs 0.44 enrichment factor; to “GGGGCCACCAACGACAUUUCCUAAACAGGAUCUAUACUCCUAGCGAGUAGUUCGUUGAUAUAAAUAGUGCCCAUGGAUC”, 3.43 enrichment factor; to “GGGGCCACCAACGACAUUUAGGGUGCCGAUCAUGUCACGUAGGCAUCCGAUACGUUGAUAUAAAUAGUGCCCAUGGAUC”, 0.62 enrichment factor. Still for that read-out and setting: under “GGGGCCACCAACGACAUUUGCAAUUUAUGCAACCUUAGCGGAUUCGCUAGUUCGUUGAUAUAAAUAGUGCCCAUGGAUC” stands 3.88 enrichment factor; under “GGGGCCACCAACGACAUUUACCGUCUGGGUAACCUUGUACGAUAGUACAGUUCGUUGAUAUAAAUAGUGCCCAUGGAUC”, 1.53 enrichment factor. On to “GGGGCCACCAACGACAUUUGUCAACCGAUCACGCUUAUAGAGCGACCACGUAGGUUGAUAUAAAUAGUGCCCAUGGAUC”, for which the binding signal amounted to 5.14 enrichment factor. The same measure, in the same setting: under “GGGGCCACCAACGACAUUGAACCACGUAGGCUCGUUUCUGAGCCGAUCUCGAUGUUGAUAUAAAUAGUGCCCAUGGAUC” stands 2.66 enrichment factor; under “GGGGCCACCAACGACAUUGUACUGUAGUCUUGAUUUUAAGACGACCAAAUGUAGUUGAUAUAAAUAGUGCCCAUGGAUC”, 1.02 enrichment factor; under “GGGGCCACCAACGACAUUUGGACUGAAUCCAACCUUAUGCGUAAGCAUAGUUCGUUGAUAUAAAUAGUGCCCAUGGAUC”, 3.55 enrichment factor. On the same count and under the same terms, to “GGGGCCACCAACGACAUUGGUCACAUGACCACCGUAUGAUUUACUCAUAGUUCGUUGAUAUAAAUAGUGCCCAUGGAUC” belongs 2.36 enrichment factor. Regarding “GGGGCCACCAACGACAUUAACAACCCGUAGACGUCAUCGUCGAUCGCGUUAGUGUUGAUAUAAAUAGUGCCCAUGGAUC”, the binding signal was determined as 1.35 enrichment factor. The same measure, in the same setting: to “GGGGCCACCAACGACAUUUAGCACCAGCUAACCGUACGCUCAACGCGUAGUUCGUUGAUAUAAAUAGUGCCCAUGGAUC” belongs 5.48 enrichment factor; to “GGGGCCACCAACGACAUUUCACACUGUAAGGCCAUGUGCCGACUAGAAAUUGCGUUGAUAUAAAUAGUGCCCAUGGAUC”, 0.55 enrichment factor. Still for that read-out and setting: to “GGGGCCACCAACGACAUUCCAAGAUCACUUGGACCGUGUAUUAAGUACAGUUCGUUGAUAUAAAUAGUGCCCAUGGAUC” belongs 4.62 enrichment factor; to “GGGGCCACCAACGACAUUGUACCACGUAGGAUGAAGUCAUCCGAUCACAGUGUUGAUAUAAAUAGUGCCCAUGGAUC”, 1.37 enrichment factor; to “GGGGCCACCAACGACAUUAUACAGCCGAUCAUGUCACGUAGGCUGUGAUUAACGUUGAUAUAAAUAGUGCCCAUGGAUC”, 0.81 enrichment factor.

For the sequence “GGGGCCACCAACGACAUUUGCAUUUGGCAUCCAUAUCGGGCGACCGAUAGUUCGUUGAUAUAAAUAGUGCCCAUGGAUC”, the binding signal came to 2.86 enrichment factor.
